Compound activity from PubChem.
M1 ag = M1 muscarinic receptor agonists, primary screen, CHO-M1 cells, Fluo-4 calcium, agonist mode. B-score at 10 µM. Muscarinic acetylcholine receptor M1. Fluo-4 calcium fluorescence; stronger effect = higher value. AID 626, 2007. 64,000 compounds, 3% hits;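 active means fluorescence rise, raw or as B-score row- and column-corrected plate score, outside the 99.7% band of its plate's samples, either direction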
Cav3 T inh = Cav3.2 calcium influx blockers – cell-based, Fluo-4 calcium fluorescence, FDSS, MLSMR library, primary screen; Voltage-dependent T-type calcium channel subunit alpha-1H (Homo sapiens), O95180; Cav3.2-expressing cells; stronger effect = lower value; B-score at 10 µM; 100,000 compounds, 4% hits;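 active means single-dose well whose peak fluorescence ratio is a statistical outlier from its plate by either plate-standardised score or position-corrected B-score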
Her2 expr inh = inhibitors of Her2 protein expression, primary screen, SKBR-3 cells, AlphaScreen, 66K library | SKBR-3 HER2 protein level, 18-24 h; stronger effect = lower value | HER2 level % of control, % at 10 µM | 65,000 compounds, 0.69% hits | AID 645, 2007;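 active means HER2 level under 5% of the carrier-only control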;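 further: 100% = DMSO carrier and 0% = 500 nM PU-H71 HSP90 inhibitor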
PLAP activator = PLAP enzyme activators, biochemical, luminescence, HTS; activation fold at 20 µM; Alkaline phosphatase, placental type (Homo sapiens), P05187; 96,000 compounds, 1.2% hits; purified PLAP enzyme, luminescent substrate read-out; stronger effect = higher value; in the data active means activation fold above about 2
M1 antagonist = antagonists of rat M1 muscarinic receptor; 64,000 compounds, 3.4% hits; B-score at 10 µM; Muscarinic acetylcholine receptor M1 (Rattus norvegicus), P08482; CHO-M1 cells, Fluo-4 calcium, ACh EC80 antagonist mode; stronger effect = lower value;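 active means calcium fluorescence response, raw or row-and-column corrected B-score, differing from the plate sample mean either way at a set confidence level, mostly lower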
Target sequence (P08482 whole entry, looked up): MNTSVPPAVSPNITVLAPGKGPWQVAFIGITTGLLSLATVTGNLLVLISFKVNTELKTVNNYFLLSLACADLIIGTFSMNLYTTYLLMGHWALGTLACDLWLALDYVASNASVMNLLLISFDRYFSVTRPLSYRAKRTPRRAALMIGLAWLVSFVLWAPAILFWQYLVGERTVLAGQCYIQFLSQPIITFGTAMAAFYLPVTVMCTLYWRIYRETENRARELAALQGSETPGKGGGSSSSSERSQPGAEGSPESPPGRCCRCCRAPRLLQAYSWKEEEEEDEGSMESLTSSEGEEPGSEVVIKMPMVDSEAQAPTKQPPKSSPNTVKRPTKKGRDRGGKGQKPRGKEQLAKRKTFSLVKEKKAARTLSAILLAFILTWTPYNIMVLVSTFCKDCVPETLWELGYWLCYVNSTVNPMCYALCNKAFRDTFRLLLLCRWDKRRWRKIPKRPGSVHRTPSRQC
Starred values were filed as active, the others as inactive. Shown are actives, neighbours in structure and some others; about 7.9% of the full set was active somewhere.

Screening COc1ccccc1OCCn1cc(C(=O)c2ccco2)c2ccccc21 returned M1 ag 4.6*, Cav3 T inh -3.5, Her2 expr inh 73, PLAP activator 1 and M1 antagonist -0.46.
`COc1ccc(Cl)cc1N1CC(c2nc3ccccc3[nH]2)CC1=O` (stereo not given) gave M1 ag -0.79, Cav3 T inh -0.0093, Her2 expr inh 93 and M1 antagonist 0.085.
Screening CCOC(=O)CN1C(=O)C(CC)Oc2ccccc21 (stereo not given) returned M1 ag 0.72, Cav3 T inh 0.61, Her2 expr inh 122, PLAP activator 0.9 and M1 antagonist -0.014.
CNC(=O)CSCc1cnn(-c2ccccc2)c1-n1cccc1 was read as Cav3 T inh 1.2 and PLAP activator 1.6.
`CCCCCC/C(=N/O)c1ccccn1` gave M1 ag -0.0051, Cav3 T inh -2.9, Her2 expr inh 105, PLAP activator 1.2 and M1 antagonist 0.097.
For CC(=O)Nc1nc(N2C(=O)c3ccccc3C2=O)n(-c2ccccc2)n1 the results were M1 ag 0.59, Her2 expr inh 77, PLAP activator 1.5 and M1 antagonist 0.34.
`CCCCCCCCCCC[C@@H](C[C@@H]1OC(=O)[C@H]1CCCCCC)OC(=O)[C@H](CC(C)C)NC=O` gave Cav3 T inh -0.26.
For CCOc1ccccc1-n1c(SCC(=O)Nc2nccs2)nnc1-c1ccoc1C the results were M1 ag -0.83, Cav3 T inh -7.2*, Her2 expr inh 72, PLAP activator 1.4 and M1 antagonist 0.99.
CC(C)N(Cc1nc(-c2ccccc2)no1)C(=O)CCCN1C(=O)c2ccccc2C1=O was read as M1 ag -0.11, Cav3 T inh -1.8, Her2 expr inh 101, PLAP activator 1.5 and M1 antagonist 0.33.
For COC(=O)n1c(SC)nc2ccccc21 the results were M1 ag 0.1, Her2 expr inh 79, PLAP activator 1.1 and M1 antagonist -1.3.
Screening O=C(CCN1C(=O)CSC1=O)Nc1ccccc1 returned Cav3 T inh 0.48, Her2 expr inh 114 and PLAP activator 1.
`CC(C)(C)C(=O)/C=C(\N)c1ccncc1` gave M1 ag -0.21, Cav3 T inh 0.08, Her2 expr inh 56, PLAP activator 0.9 and M1 antagonist -0.65.
Cc1ccc(C)c(N2CCN(C(c3ccc(N(C)C)cc3)c3nnnn3C(C)(C)C)CC2)c1 (stereo not given) was read as Cav3 T inh -5.5*.
For Cc1cccc(NC(=O)c2nc(-c3ccccc3)n(-c3ccccc3)n2)c1C the results were Cav3 T inh -6.6* and PLAP activator 1.
`C=CCc1ccc(OCCCOc2ccc(C)cc2OC)c(OC)c1` gave Cav3 T inh -0.47 and PLAP activator 1.3.
CCC(C)(C)NC(=O)C(c1ccc(OC)cc1)N(Cc1cccs1)C(=O)CCC(=O)Nc1cc(C)on1 (stereo not given) was read as Cav3 T inh -5.5*.
O=C(Nc1ccc(S(=O)(=O)N2CCCCC2)cc1)c1ccccc1Cl was read as Cav3 T inh -2.7 and PLAP activator 0.8.
`CCc1ccc(-c2cc(C(F)(F)F)n3nc(C(=O)Nc4c(C)nn(Cc5ccc(F)cc5)c4C)cc3n2)s1` gave Cav3 T inh -0.71 and PLAP activator 1.4.
`COc1ccccc1NC(=S)N1CCC(NC(=O)NC23CC4CC(CC(C4)C2)C3)CC1` gave Cav3 T inh -0.79 and PLAP activator 1.6.
COc1ccc(Cn2nnc3c(=O)[nH]c(C(=O)NCCc4ccc(F)cc4)nc32)cc1OC was read as M1 ag -0.12, Cav3 T inh 0.79, Her2 expr inh 73, PLAP activator 1.7 and M1 antagonist -0.46.
O=C(Nc1nn(Cc2ccc(Cl)cc2)cc1Br)c1ccc(COc2ccccc2Cl)o1 was read as Cav3 T inh -6.2* and PLAP activator 0.8.
Screening O=c1ccn(-c2cccc(C(F)(F)F)c2)nc1-c1ccn(-c2ccccc2)n1 returned Cav3 T inh -5.7* and PLAP activator 1.1.
CCc1ccccc1NC(=O)c1ccc(CN2CCC(Cc3ccccc3)CC2)cc1 was read as Cav3 T inh -7.8* and PLAP activator 1.4.
`Cc1ccc(S(=O)(=O)NC(C)CCc2ccccc2)cc1` (stereo not given) gave Cav3 T inh -4.1* and PLAP activator 0.8.
`CCc1cccc(CC)c1-n1c(SCn2nnc3ccccc3c2=O)nnc1-c1cccnc1` gave Cav3 T inh -5.3* and PLAP activator 1.7.
`COc1cc(CN2C(=O)C(NC(=O)c3ccco3)(C(F)(F)F)C3=C2CC(C)(C)CC3=O)cc(OC)c1` (stereo not given) gave Cav3 T inh 0.78 and PLAP activator 1.8.
`CC(C)Cc1cc(C(=O)N2N=C(C(F)F)CC2(O)C(F)F)c2ccccc2n1` (stereo not given) gave Cav3 T inh -7*.
`CC(C)(C)n1nnnc1C(c1cccs1)N1CCCC2(CCCCC2)C1` (stereo not given) gave Cav3 T inh -3.9 and Her2 expr inh 78.
For O=C(CCn1c(=O)[nH]c2ccsc2c1=O)N1CCN(c2cccc(Cl)c2)CC1 the results were M1 ag 0.055, Cav3 T inh -5.9*, Her2 expr inh 82, PLAP activator 1.1 and M1 antagonist -0.19.
For COc1ccc(CCNc2oc(COc3ccccc3Cl)nc2C#N)cc1OC the results were M1 ag 1.7, Cav3 T inh -5.8*, Her2 expr inh 101 and M1 antagonist -0.82.
CCn1c(=O)c(C(=O)CN2CCCc3ccccc32)c(N)n(Cc2ccccc2)c1=O was read as M1 ag -0.00088, Cav3 T inh -6.1*, Her2 expr inh 44, PLAP activator 1.5 and M1 antagonist -0.66.
Screening CC(C)CC(=O)NC(NC(=S)Nc1sc2c(c1C#N)CCCC2)C(Cl)(Cl)Cl (stereo not given) returned Cav3 T inh -5.3* and PLAP activator 1.2.
Screening CCC(C)(C)n1nnnc1C(c1cc2cc(C)ccc2[nH]c1=O)N1CCCc2ccccc21 (stereo not given) returned PLAP activator 1.6.
For COc1ccc(-n2c(Cc3cccs3)nnc2SCC(=O)Nc2ccc3c(c2)OCCO3)cc1 the results were M1 ag 0.72, Cav3 T inh -6.8*, Her2 expr inh 114, PLAP activator 1.5 and M1 antagonist 0.27.
O=S(=O)(Nc1nc(-c2sccc2Cl)cs1)c1cc(Cl)ccc1Cl was read as Cav3 T inh -7.1* and PLAP activator 1.3.
Screening Cc1cccc2c1NC(=O)C2(c1ccc(O)cc1)c1ccc(O)cc1 returned Cav3 T inh -5.1* and PLAP activator 1.
Cc1cccc(OCCCSc2nc3ccccc3[nH]2)c1 was read as Cav3 T inh -8.1* and PLAP activator 0.9.
Cc1ccc(C(C(=O)NCc2ccccc2)N(C(=O)c2csnn2)c2cccc3ccccc23)o1 (stereo not given) was read as Cav3 T inh -7* and PLAP activator 1.4.
